Potency data for 9 compounds are collected here from PubChem BioAssay (NCATS).

Inconclusive results are not listed. A call without a number means that no potency is given here. Active and inactive are the calls of the source. Calls come from the whole dose curve; as a rule, active = well fitted inhibition curve with a large enough effect; inconclusive = small, poorly fitted or top-dose-only effect; inactive = no such curve, though single readings can be large or run the other way.

For this assay, the system named is Zika virus NS2B-NS3 protease (unlinked complex). Put plainly: Primary screen GU Rhodamine qHTS for Zika virus inhibitors: Unlinked NS2B-NS3 protease assay (AID 1347159). Note: nearly all actives have a fitted effect of over 60% in size. Particulars: Recombinant ZIKV NS2B-NS3 protease, Rhodamine110 substrate fluorescence; series mostly up to 107 µM. Put shortly:
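In dose–response format, inhibition of unlinked protease (25 nM) was measured with 1.5 microM bis-peptide Rhodamine110 substrate. Aprotinin served as the intraplate control.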
Consider `C=C1[C@H](OC(C)=O)[C@H]2[C@@H](OC(C)=O)C(C)C[C@]2(OC(C)=O)C(=O)[C@H](C)/C=C/C(C)(C)C(=O)[C@H](OC(=O)C(C)C)[C@H]1OC(C)=O` (some centres undefined), for which the Potency entry is “inactive”. The entry for `COc1cc(O)cc(O[C@@H]2O[C@H](CO)[C@@H](O[C@@H]3OC[C@](O)(CO)[C@H]3O)[C@H](O)[C@H]2O)c1OC` is “inactive”; for `CC(C)CC[C@@H](O)[C@](C)(O)[C@H]1CC[C@@]2(O)C3=CC(=O)[C@@H]4C[C@@H](O)[C@@H](O)C[C@]4(C)[C@H]3CC[C@]12C` it is “inactive”; for `N#CC1C(=O)N=C(c2cc(Cl)ccc2O)C=C1c1cc(OCc2ccccc2)cc(OCc2ccccc2)c1` (centres undefined) it is “inactive”. With `C=C(C)C(O)COc1ccc(CC(=O)O)cc1` (centres undefined) the entry was “inactive”. The entry for `C=CCc1ccc(O[C@@H]2O[C@H](CO)[C@@H](O)[C@H](O)[C@H]2O)c(O[C@@H]2O[C@H](CO)[C@@H](O)[C@H](O)[C@H]2O)c1` is “inactive”; for `C[C@H]1CC[C@@]2(OC1)O[C@H]1CC3C4CC[C@H]5C[C@@H](O[C@@H]6O[C@H](CO)[C@H](O[C@@H]7O[C@H](CO)[C@@H](O)[C@H](O[C@@H]8OC[C@@H](O)[C@H](O)[C@H]8O)[C@H]7O[C@@H]7O[C@H](CO)[C@@H](O)[C@H](O)[C@H]7O)[C@H](O)[C@H]6O)[C@H](O)C[C@]5(C)C4=CC(=O)[C@]3(C)[C@H]1[C@@H]2C` (some centres undefined) it is “inactive”. Turning to `CC1=C(CO)C2(C)CCCC(C)(C)C2C(O)C1O` (centres undefined), the Potency entry is “inactive”. With `C=C(C)[C@@H]1CC[C@]2(C(=O)O)CC[C@]3(C)C(CCC4[C@]5(C)C(CC[C@]43C)C(C)(C)[C@@H](O)[C@@H]5C(=O)O)C12` (some centres undefined) the entry was “inactive”.
